Bioassay records deposited in PubChem by National Center for Advancing Translational Sciences (NCATS).
In the library only some 10% were active in any assay of this set; here they are far more common.
3T3 cytotox – Cytotoxic Profiling in NIH 3T3 Cell Line of Diverse Libraries Using Quantitative High-Throughput Screening; NIH 3T3 viability, CellTiter-Glo ATP luminescence, 48-72 h; Potency, µM (titrated, usually from 96.7 µM), inactives show at the highest dose activity change, negative = cytotoxicity, usual class: inhibitors; hit rate 4.3% among 94,000; AID 1345082, 2018; also: nearly all actives have a fitted effect of over 55% in size
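Viability of NIH 3T3 cells after 48 or 72 hr compound treatment at 37 °C was assessed by CellTiter-Glo, with luminescence imaged following a 10 min room-temperature step.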
Luciferase inh – Firefly luciferase inhibition profiling of diverse chemical library using quantitative high-throughput screening; Luciferin 4-monooxygenase (Photinus pyralis), P08659; purified P. pyralis luciferase, luminescence, biochemical; Potency, µM (series often up to 115 µM), usual class: inhibitors; hit rate 2.5% among 76,000; AID 1347043, 2019; also: nearly all actives have a fitted effect of over 65% in size
Target sequence (P08659 whole entry, looked up): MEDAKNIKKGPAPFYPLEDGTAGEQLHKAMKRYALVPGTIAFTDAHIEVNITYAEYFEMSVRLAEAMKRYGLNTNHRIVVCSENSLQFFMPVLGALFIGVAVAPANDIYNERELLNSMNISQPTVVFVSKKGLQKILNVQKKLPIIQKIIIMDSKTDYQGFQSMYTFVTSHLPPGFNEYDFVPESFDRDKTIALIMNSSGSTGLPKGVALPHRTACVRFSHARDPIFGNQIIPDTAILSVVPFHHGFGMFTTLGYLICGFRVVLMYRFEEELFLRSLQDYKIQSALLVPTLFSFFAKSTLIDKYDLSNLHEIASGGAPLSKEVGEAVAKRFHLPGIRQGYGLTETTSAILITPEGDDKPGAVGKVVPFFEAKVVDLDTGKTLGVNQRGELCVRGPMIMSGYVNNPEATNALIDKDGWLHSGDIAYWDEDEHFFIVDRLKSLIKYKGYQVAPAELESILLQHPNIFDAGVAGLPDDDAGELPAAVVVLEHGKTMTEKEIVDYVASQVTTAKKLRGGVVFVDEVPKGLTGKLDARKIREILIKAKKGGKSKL
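Biochemical qHTS: compound (6-point titration) added to 10uM D-luciferin plus 10uM ATP in Tris acetate pH 7.5 buffer with Mg, Tween-20 and BSA, then purified enzyme at 10nM; light output imaged.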
GPT2 inhibitor – Primary qHTS assay for inhibitors of Glutamate pyruvate transaminase 2 (GPT2); Alanine aminotransferase 2 (Homo sapiens), Q8TD30; Recombinant GPT2, coupled pyruvate oxidase/HRP Amplex Red fluorescence; Potency, µM (highest dose often 57.7 µM), without a hit: at the top dose activity change, negative = inhibition, hits mostly inhibitors; hit rate 0.25% among 100,000; AID 1671188, 2021; also: nearly all actives have a fitted effect of over 60% in size
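Inhibition is scored from Amplex Red fluorescence generated when pyruvate oxidase and HRP act on pyruvate released by GPT2. Reactions contain 10ng/uL enzyme, 250uM a-KG and 2mM L-alanine and run 30 min at room temperature.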
NPR1 antag – Natriuretic polypeptide receptor (hNpr1) antagonism - Primary qHTS; HEK293 hNpr1 GloSensor cGMP, ANP-stimulated luminescence; Potency, µM (titrated, usually from 46.3 µM), for inactives: at the highest dose activity change, negative = inhibition, most hits filed as inhibitors; hit rate 1.6% among 76,000; AID 1347048, 2019; calls by dose curve; also: nearly all actives have a fitted effect of over 60% in size
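Compound pre-incubated 30 min at room temperature on GloSensor-loaded HEK293 cells stably carrying hNpr1 and the pGS-40F cGMP biosensor. Stimulation uses hNppA at 0.1 nM final; luminescence is taken at baseline and 20 min post-agonist.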
HEK293 tox – Cytotoxic Profiling in HEK 293 Cell Line of Diverse Libraries Using Quantitative High-Throughput Screening; Potency, µM (series often up to 115 µM), for inactives: at the top dose activity change, negative = cytotoxicity, actives largely listed as inhibitors; AID 1345083, 2018; HEK 293 viability, ATP luminescence (CellTiter-Glo), 48-72 h; hit rate 6.6% among 94,000; also: nearly all actives have a fitted effect of over 60% in size
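250 HEK 293 cells/well; compound by pintool; incubated 48 or 72 hr at 37 degree Celsius; CellTiter-Glo added, 10 min RT, luminescence imaged.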
* marks the source's active call; other numbers are inactive results; i = inactive; ? = inconclusive; nt = no result shown; [ ] = remark or other dose. Unless noted, calls follow the shape of the dose curve; as a rule, active = well fitted curve in the direction sought with a large enough effect; inconclusive = small, poorly fitted or top-dose-only effect, or another doubt; inactive = no such curve, though single readings can be large; an effect the other way counts as inactive or inconclusive. % is scaled to controls: 0 for no effect and ±100 for the full control effect; potency is read from the fitted curve at half-maximal effect.

SMILES	3T3 cytotox	Luciferase inh	GPT2 inhibitor	NPR1 antag	HEK293 tox
Cc1noc(C)c1-c1cc2cc(CO)oc2c(-c2cccc(OC(C)C)c2)n1	?	i	-20.3%[88.5 µM]	-15.5%[70.6 µM]	89.1µM*
COc1ccc(OCc2nc3c(n2Cc2ccccc2)C(=O)N(CC2CC2)CCN3)cc1OC	?	i	-17.5%	-4.5%	?
COc1cc(F)ccc1-c1cnc2n[nH]c(-c3ccc4c(c3)OCO4)c2n1	25.1µM*	i	-5.8%[88.5 µM]	-26.3%[70.6 µM]	?
COc1ccc(CN2CCNc3cc(-c4ccnc(C)c4)ncc3C2)cc1	?	?	3.7%[88.5 µM]	-3.3%[70.6 µM]	89.1µM*
CCN(CC)c1cc(CCC(=O)NCc2ccc(Cl)cc2)ccn1	-18.5%	i	1.3%	-12.2%	?
CCC1Oc2ccc(NC(=O)c3ccccc3F)cc2CN(Cc2ccccc2F)C1=O (stereo not drawn)	?	i	i	-3.3%	?
COc1ccccc1-c1ccc2c(n1)CN(Cc1csc(C)n1)C(=O)CO2	44.7µM*	i	i	-2.0%[70.6 µM]	-11.0%[172 µM]
CO[C@H]1C(=O)N(C2CCN(C(=O)CCc3c[nH]c4ccccc34)CC2)[C@H]1c1ccncc1	-17.5%	i	-1.0%	-0.7%	-6.0%
CCOC(=O)CN(C1CCCC1)[C@@H]1C[C@@H]2CO[C@H](C(C)C)C[C@@H]2C1	?	nt	nt	nt	-16.3%
Cc1ccc(-c2cccc(CN3CCCC(NC(=O)Nc4ccccc4F)C3)c2)cc1Cl (stereo not drawn)	28.2µM*	nt	i	nt	17.8µM*
COc1ccc(-c2cc(N3CCCC(NC(=O)c4cccc(N(C)C)c4)C3)n[nH]2)cc1 (stereo not drawn)	?	15.8µM*	?	-17.5%	?
Cc1ccccc1CC(=O)N1CCC(Cc2nc(-c3cnccn3)no2)CC1	-5.4%	i	-3.0%	-0.3%	5.8%
COc1ccc(CN2Cc3cc(NC(=O)c4ccc5c(c4)OCO5)ccc3OC(C)C2=O)cc1 (stereo not drawn)	?	i	i	-23.0%	22.4µM*
CCOc1cc(C)c(CN2CCCC(O)(CN(C)C)C2)cc1C(C)C (stereo not drawn)	39.8µM*	i	i	1.1%	35.5µM*
COc1ccc(-c2cc(N3CCCC(NC(=O)c4nccc5ccccc45)C3)n[nH]2)cc1 (stereo not drawn)	?	?	?	-18.9%	?
Cc1cn2nc(C(=O)N3CCC(NC(=O)c4ccc(Cl)cc4)CC3)cc2c(=O)[nH]1	?	i	i	-8.3%	-6.9%
O=C(N[C@@H]1CN(Cc2cc(F)cc(F)c2)C[C@H]1CO)c1ccccc1	-64.2%	i	-1.7%	2.2%	-81.0%
O=C(c1cc2ccccc2[nH]1)N1CCN(c2cc(-c3ccccc3)[nH]n2)CC1	35.5µM*	?	i	-10.5%	?
Cc1cc(C(=O)NCCc2noc(-c3cccnc3)n2)nn1C	-4.8%	i	i	-4.1%	-0.7%
COc1ccccc1-c1cn2c(n1)CO[C@@H](CNC(=O)NC(C)C)C2	-2.6%[138 µM]	i	i	3.5%[70.6 µM]	-10.3%[172 µM]
CC[C@@H]1[C@H](NC(=O)C2(c3ccc(S(C)(=O)=O)cc3)CCC2)[C@@H]2CCO[C@H]12	-16.3%	i	1.2%	-2.7%	-10.5%
CNC(=O)c1cc(C2CC2)nc2c1c(C1CCN(C(=O)c3ccccc3C)C1)nn2C (stereo not drawn)	-0.1%	nt	nt	nt	4.9%
CNC(=O)c1cc(-c2ccc(C)cc2)cc2c1OCCN2Cc1cccnc1	?	i	-1.1%[88.5 µM]	6.0%[70.6 µM]	?
Nc1nc(C2CC(NC(=O)Cc3ccc4c(c3)OCO4)C2)cc(=O)[nH]1 (stereo not drawn)	3.6%	i	-5.7%	7.2%	2.7%
O=C(NCCC1=CCCCC1)c1cc2n(n1)CC(c1ccc(Cl)cc1)OC2 (stereo not drawn)	?	i	?	?	44.7µM*
SMILES	3T3 cytotox	Luciferase inh	GPT2 inhibitor	NPR1 antag	HEK293 tox
COc1ccc(C(=O)N2CCC3(CC2)N=C(c2ccccc2)NO3)cc1F	-13.5%	i	i	-7.7%	-6.7%
COCCCNC(=O)CN1C(=O)COc2ccc(C(=O)COc3ccc(OC)cc3)cc21	-15.3%	i	4.5%	0.3%	-10.5%
O=C(NCCc1ccccc1)c1c[nH]c2ncccc12	i	20µM*	i	0.0%[70.6 µM]	-2.9%[172 µM]
CN(C)C(=O)N1CCN(C2CCNCC2)C(=O)C1	4.3%[138 µM]	nt	i	nt	i
Cc1ccc(-n2c(C3CCN(C(=O)c4ccc(C)nc4)CC3)n[nH]c2=O)cc1	25.1µM*	i	i	3.1%	2.3%
CCOCCOC1CCN(C(=O)c2ccccc2OC)CC1	-9.4%	i	i	1.5%	0.0%
C#CCNC(=O)c1nc(-c2ccc(Cl)cc2Cl)c2ccccn12	?	nt	-12.2%	nt	?
CC(C)NC(=O)N[C@H]1CCN2C(=O)c3cc(-c4ccccc4F)ccc3NC(=O)[C@@H]2C1	-26.2%[174 µM]	i	?	1.0%[70.6 µM]	?
C[C@@H](NC(=O)C1CCCCC1)c1c(-c2ccc(F)cc2)noc1C(=O)O	39.8µM*	i	-2.3%[88.5 µM]	-1.4%[70.6 µM]	-6.6%[172 µM]
COc1ncccc1-c1cnc2n[nH]c(-c3ccc4c(c3)OCO4)c2n1	44.7µM*	i	3.6%[88.5 µM]	-19.0%[70.6 µM]	44.7µM*
CN(Cc1cccnc1)c1ccc2ncc(Nc3cccc(N[S+](C)(=O)[O-])c3)n2n1	?	i	0.6%[88.5 µM]	-2.9%[70.6 µM]	-15.3%[172 µM]
C=Cc1cccc(CN2CCCC3(CCNC3)C2)c1 (stereo not drawn)	?	i	-2.6%	-5.8%	?
Cc1ncsc1C1N(C2CCN(Cc3cn(C)c4ccccc34)CC2)C(=O)C12CCCC2 (stereo not drawn)	-22.4%	i	-0.3%	1.2%	79.4µM*
CCC1Oc2ccc(NC(=O)c3ccccc3)cc2CN(Cc2cc(F)cc(F)c2)C1=O (stereo not drawn)	?	i	-17.3%	-21.8%	14.1µM*
COCCN1C(=O)[C@@H]2C[C@@H](CN2Cc2ccc(C(F)(F)F)cc2)Oc2ccccc21	?	i	?	-1.9%[70.6 µM]	79.4µM*
Cc1ccc2nc(NC(=O)C3CC(=O)N(c4n[nH]c5cccc(F)c45)C3)sc2c1 (stereo not drawn)	31.6µM*	i	4.0%	-11.3%	25.1µM*
O=C1CCCCC(C(=O)NCc2ccc3c(c2)OCO3)N1 (stereo not drawn)	i	i	i	4.0%	7.9%
